# From PubChem BioAssay (EPA / NIEHS)
# “And” between values parts separate entries of the source, which are not always exact repeats. Equal values may be shown once. The source holds several records for some structures; these can differ, active in one and inactive in another. The source made the active and inactive calls. How the source made its calls: active means hit-call score of the fitted dose curve at least 0.9, where 1 is the maximum; inactive means score below 0.9.
# Read-out: Vascular cell adhesion molecule 1 (VCAM1), VCAM1 (gene 7412)
# Experiment: BSK_MyoF_VCAM1: BioMAP Diversity Plus: MyoF Assay for Vascular cell adhesion molecule 1 (VCAM1) Biomarker Activity (AID 2284231)
# Details: primary human lung fibroblasts
# Experimental: BSK_MyoF is a cell-based, multiplexed-readout assay that uses lung fibroblasts, […], with measurements taken at 24 hours after chemical dosing in a microplate: 96-well plate.BSK_MyoF_VCAM1 is an assay component measured in the BSK_MyoF assay. It measures VCAM-1 antibody related to regulation of gene expression using ELISA technology.Data from the assay component BSK_MyoF_VCAM1 was analyzed at the endpoint, BSK_MyoF_VCAM1, in the positive analysis fitting direction relative to DMSO as the negative control and baseline of activity. Using a type of binding reporter, gain or loss-of-signal activity can be used to understand protein changes. To generalize the intended target to other relatable targets, this assay endpoint is annotated to the 'cell adhesion molecules' intended target family, where the subfamily is 'Immunoglobulin CAM'.
# The levels of cell surface (or secreted, indicated by the prefix "s") biomarker endpoints were measured by ELISA. Overt cytotoxicity to cells in confluent adherent cultures (all systems other than the BT system) was assessed by measuring total protein levels using sulforhodamine B (SRB) staining in parallel cultures at the time of biomarker measurements, indicated as SRB endpoints. For proliferation assays for adherent cell types, individual cell types are cultured at sub-confluence and relative cell numbers quantified by SRB staining at time points optimized for each system (48 h: 3C and CASM3C systems; 72 h: BT and HDF3CGF systems; 96 h: SAg system). SRB was performed by staining cells with 0.1% SRB after fixation with 10% TCA and reading wells at 560 nm.Viability and proliferation of PBMC (T cells) was quantified by Alamar Blue reduction for the SAg and BT systems. For PBMC viability (referred to as PBMC Cytotoxicity within the assay endpoint names), cells were plated (75,000/well in a 96-well plate) and then chemical samples added for 1 h before addition of activators, SEB and TSST-1 (20 ng/mL final concentration each). Cells were incubated for 90 h. Then, Alamar Blue (20 uL/well) (Invitrogen, Cat DAL1100) was added for 6 h, and the plates were read with a fluorescence microplate reader at 546/580 nm (excitation/emission). For PBMC proliferation, cells were plated and activated as above but incubated for only 16 h prior to addition of Alamar Blue. Plates were read after 6 h.
SMILES,outcome,AC50
CCOP(=S)(OCC)SCSc1ccc(Cl)cc1,inactive,
CC(C)(C)c1ccccc1OP(=O)(Oc1ccccc1)Oc1ccccc1,,33.7 µM (active)
c1ccc2c(c1)sc1ccccc12,inactive,
O=C(O)C(F)(F)OC(F)(F)C(F)(F)OC(F)(F)F,inactive,
COP(N)(=S)OC,inactive,
FC(F)(F)C(F)(C(F)(F)F)C(F)(F)C(F)(F)CC1CO1 (centres undefined),inactive,
OCC(F)(F)OC(F)(F)C(F)(F)OC(F)(F)C(F)(F)OC(F)(F)F,,54.7 µM (active) and 40.5 µM (active)
COC(=O)C(F)(F)C(F)(F)OC(F)(C(F)(F)F)C(F)(F)OC(F)=C(F)F (centres undefined),inactive,
OCC(F)(F)OC(F)(F)C(F)(F)OC(F)(F)C(F)(F)OC(F)(F)CO,inactive,41.2 µM (active)
O=P(OCC(Br)CBr)(OCC(Br)CBr)OCC(Br)CBr (centres undefined),,17.4 µM (active)
Cc1ccc2c(c1N)C(=O)c1ccccc1C2=O,inactive,
CCOP(=S)(NC(C)C)Oc1ccccc1C(=O)OC(C)C (centres undefined),inactive,
CC(O)C(F)(F)C(F)(F)F (centres undefined),inactive,
CCCCOCCOP(=O)(OCCOCCCC)OCCOCCCC,inactive,
Cc1c([N+](=O)[O-])cc2c(c1[N+](=O)[O-])C(C)(C)CC2(C)C,,6.96 µM (active)
ClC(Cl)=C(c1ccc(Cl)cc1)c1ccccc1Cl,,5.1 µM (active)
CCCCC(CC)COC(=O)c1c(Br)c(Br)c(Br)c(Br)c1C(=O)OCC(CC)CCCC (centres undefined),inactive,
CC(C)Nc1ccc(Nc2ccccc2)cc1,,20 µM (active)
O=C(O)C(F)(F)OC(F)(F)C(F)(F)OC(F)(F)C(=O)O,inactive,

SMILES,outcome,AC50
CCCCC(CC)COP(=O)(Oc1ccccc1)Oc1ccccc1 (centres undefined),,11.1 µM (active)
O=C(O)C(F)(F)C(F)(F)C(=O)O,inactive,
N#Cc1cc([N+](=O)[O-])ccc1N,inactive,
CCOP(=S)(OCC)SCn1nnc2ccccc2c1=O,inactive,
C=CC(=O)OCC(F)(F)C(F)F,,44.1 µM (active) and 32.7 µM (active)
O=c1ssc(Cl)c1Cl,,6.69 µM (active)
O=S1(=O)OCC2C(CO1)C1(Cl)C(Cl)=C(Cl)C2(Cl)C1(Cl)Cl (centres undefined),inactive,
C=CC(=O)OCC(CC)(COC(=O)C=C)COC(=O)C=C,,2.5 µM (active)
O=C(O)C=CC(F)(C(F)(F)F)C(F)(F)F,inactive,
CCOP(=S)(OCC)SCS(=O)(=O)CC,inactive,
CC(Cl)CN(C)C (centres undefined),,20 µM (active)
O=S(=O)(F)C(F)(F)C(F)(F)C(F)(F)C(F)(F)C(F)(F)C(F)(F)C(F)(F)C(F)(F)F,inactive,
O=C(O)C(F)(OC(F)(F)C(F)(F)C(F)(F)F)C(F)(F)F (centres undefined),inactive,
CCOP(=S)(S)OCC,inactive,
Nc1ccc([N+](=O)[O-])cc1Cl,inactive,
COP(=O)(O)OC,inactive,
OCC(F)(F)OC(F)(F)C(F)(F)OC(F)(F)CO,inactive,
N#Cc1c(-c2ccc(Cl)cc2)[nH]c(C(F)(F)F)c1Br,,0.71 µM (active)
NC(=O)C(F)(F)C(F)(F)F,inactive,
